Results on six compounds are retold here after PubChem BioAssay.

A short description of experiment [1]: growth inhibition of DIPG glioma cells, dose response, cell-based, SU-DIPG-XVII, MIPE5.0, CellTiter-Glo, qHTS (AID 1347060; cut-off not given, nearly all actives have AC50 up to about 26 µM;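 as to AC50: cells exposed to compound for 48 hours before viability readout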). As to conditions: SU-DIPG-XVII viability, CellTiter-Glo ATP luminescence. A general note: ATP-based viability assays read luminescence as a measure of living cells.
Experiment [2] in a line: growth inhibition of DIPG glioma cells, dose response, cell-based, SU-DIPG-XIII, MIPE4.0, CellTiter-Glo, qHTS (AID 1347061; cut-off not given, nearly all actives have AC50 up to about 37 µM;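 also: cells exposed to compound for 48 hours before readout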). Conditions: SU-DIPG-XIII viability, CellTiter-Glo ATP luminescence.
Experiment [3] in a line: growth inhibition of DIPG glioma cells, dose response, cell-based, SU-DIPG-IV, MIPE4.0, CellTiter-Glo, qHTS (AID 1347063; cut-off not given, nearly all actives have AC50 up to about 30 µM;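 also: compound exposure lasted 48 hours before the viability readout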). As to conditions: SU-DIPG-IV viability, CellTiter-Glo ATP luminescence.
Experiment [4] can be described thus: viability loss in pontine glioma line – cell-based, SU-DIPG-XXV, MIPE5.0, CellTiter-Glo, qHTS, dose response (AID 1347065; cut-off not given, nearly all actives have AC50 up to about 26 µM;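 also: cells exposed to compound for 48 hours before ATP readout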). Conditions: CellTiter-Glo ATP luminescence.
Experiment [5] in a line: SU-DIPG-VI glioma cell viability, MIPE4.0 library, CellTiter-Glo luminescence, qHTS (AID 1347066; cut-off not given, nearly all actives have AC50 up to about 30 µM;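 also: cells exposed to compound for 48 hours before readout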). Conditions: CellTiter-Glo ATP luminescence.
Experiment [6] is described as follows: SU-DIPG-XXV glioma cell viability, MIPE5.0 library, qHTS (AID 1347068; cut-off not given, nearly all actives have IC50 up to about 30 µM;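 as to IC50: cells exposed to compound for 48 hours before viability readout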).
The nature of experiment [7]: growth inhibition of DIPG glioma cells, dose response, cell-based, JHH-DIPG-1, MIPE4.0, CellTiter-Glo, qHTS (AID 1347062; cut-off not given, nearly all actives have AC50 up to about 27 µM;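 also: cells exposed to compound for two days before readout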). As to conditions: JHH-DIPG-1 viability, CellTiter-Glo ATP luminescence.
A short description of experiment [8]: growth inhibition of DIPG glioma cells, dose response, cell-based, SU-DIPG-XIII, MIPE5.0, CellTiter-Glo, qHTS (AID 1347064; cut-off not given, nearly all actives have AC50 up to about 23 µM;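 as to AC50: cells exposed to compound for 48 hours before the viability read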). As to conditions: SU-DIPG-XIII viability, CellTiter-Glo ATP luminescence.
Experiment [9] is described as follows: JHH-DIPG-1 glioma cell viability, MIPE5.0 library, CellTiter-Glo luminescence, qHTS (AID 1347067; cut-off not given, nearly all actives have AC50 up to about 26 µM;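 also: cells exposed to compound for 48 hours before readout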). As to conditions: JHH-DIPG-1 glioma viability, CellTiter-Glo ATP luminescence.
Experiment [10] can be described thus: sensitizers of A549 cells to miR-34 induction, primary screen, imaging, A549 dox-inducible miR-34, nuclei and caspase counts (AID 1347080;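 active = compounds whose cell count with miR-34 switched on is under 0.7 times the count with it off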). As to conditions: A549 miR-34 inducible, Hoechst nuclei count, 48 h.
Experiment [11] is described as follows: modifiers of HSF1 nuclear foci, imaging, Selleck Cancer Library (AID 1347162; in the data active = plate-normalised HSF1 focus index below about 0.46). As to conditions: human cells, at 10 µM; SSMD: measured here: HSF1 foci SSMD mean; cell count: measured here: cell number; plate-normalised HSF1 focus index: stronger effect = lower value.
The nature of experiment [12]: survival rescue of mitochondrial mutant cells in low glucose, primary screen, MELAS cybrids, Rieske KO mouse fibroblasts, CellTiter-Glo (AID 1508586;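 active = mean z-score across replicates of 1.96 or higher in either the MELAS or the Rieske mutant cell line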;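 also: z relative to plate mean and SD of compound and empty wells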).
Experiment [13] is described as follows: ovarian cancer cell viability with rucaparib, profiling panel, oncology-focused library, rucaparib conditional (AID 1508598). Conditions: patient-derived ovarian cancer cells, CellTiter-Glo viability, 144 h, stronger effect = lower value.
[14] abbreviates: stronger effect = lower value, cell number ratio, induced over uninduced.
Where [15] appears, read: measured here: relative caspase fold change +Dox/-Dox.
[16] abbreviates: measured here: total cells with miR-34 induction, stronger effect = lower value.
Where [17] appears, read: measured here: total cells without miR-34 induction.
[18] abbreviates: MELAS cybrid survival, CellTiter-Glo 48 h, stronger effect = higher value.
Where [19] appears, read: Rieske KO mouse fibroblast survival, CellTiter-Glo 72 h.

The structures appear in SMILES notation. Records with an inconclusive call do not appear. Calls of active or inactive are those of the source.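 The calls were made as follows, unless noted: active = normalized viability below 100% at a tested concentration; inactive = the rest.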

As a reminder, the AC50 is the concentration at which the activity in the assay is half-maximal. Regarding `CCC(=O)NC[C@H](Cc1ccc(OCCc2nc(-c3ccccc3)oc2C)cc1)N/C(C)=C\C(=O)c1ccc(C(F)(F)F)cc1`, the figures for the concentration at half-maximal activity (AC50) in experiment [1], in [3] and in experiment [4] were 16.6 µM (active), 8.33 µM (active) and 13.2 µM (active), respectively. Further, the result in experiment [2], in [5] and in experiment [6] was inactive.
Turning to `COc1cc(C(C)C)c2c(c1)S(=O)(=O)N(COc1cc(=O)n3cccc(OCCN4CCCCC4)c3n1)C2=O`, the AC50 in experiment [1] was 23.5 µM (active); in experiment [4], 20.9 µM (active). The result in [2] was inactive.
On to `C[C@H](NC(=O)/C(C#N)=C/c1cccc(Br)n1)c1ccccc1`, for which the concentration at half-maximal activity (AC50) is 7.42 µM (active) in experiment [1]; 9.35 µM (active) in experiment [7]; 7.43 µM (active) in experiment [3]; 7.42 µM (active) in experiment [8]; 3.72 µM (active) in experiment [4]; 14.8 µM (active) in experiment [5]. The AC50 in experiment [9] is 9.34 µM (active).
Take `C=C1C(=O)OC2/C=C(/C)CC/C=C(/C)CCC12` (stereo not drawn): the figures for the half-maximal activity concentration (AC50) in [1], in experiment [4] and in experiment [9] were 20.9 µM (active), 18.6 µM (active) and 16.6 µM (active), respectively. Also, in experiment [2], the result was inactive.
A word on the IC50: it is the concentration needed to halve the response being measured. The viability is a read-out of living cells in per cent, often relative to untreated cells. In the case of `CC1(COc2ccc3c(c2)ncn3-c2ccc3cccc(N4CCC(N)CC4)c3n2)COC1`, the AC50 is 9.34 µM (active) in experiment [1]; 0.332 µM (active) in experiment [7]; 1.18 µM (active) in [3]; 10.5 µM (active) in [8]; 8.33 µM (active) in experiment [4]; 23.5 µM (active) in [5]. In experiment [9], the concentration at half-maximal activity (AC50) is 13.2 µM (active). Moreover, the concentration for half-maximal inhibition (IC50) in experiment [6] is 26.3 µM (active). The fold change is 0.944 (inactive) in [10] (setting [14]) and 1.21 in [10] (setting [15]). Besides, the cell count was determined as 1330 in [10] (setting [16]), 1400 in experiment [10] (setting [17]) and 7140 in experiment [11]. For the same compound, in [11], the SSMD is -2.3. The plate-normalised HSF1 focus index in experiment [11] is 0.92 (inactive). The z-score in [12] (setting [18]) was 0.899 (inactive); in experiment [12] (setting [19]), -3.35. Moreover, the viability in experiment [13] (at 0.000305 µM, OCI-C5x cells, with rucaparib 10 µM, 100% = cells with rucaparib alone) is 110% (inactive); in [13] (at 0.000305 µM, OCI-C5x cells, without rucaparib), 122% (inactive); in experiment [13] (at 0.000305 µM, OCI-P5x cells, with rucaparib 20 µM, 100% = cells with rucaparib alone) it was 122% (inactive); in [13] (at 0.000305 µM, OCI-P5x cells, without rucaparib), 113% (inactive); in experiment [13] (at 0.00122 µM, OCI-C5x cells, with rucaparib 10 µM, 100% = cells with rucaparib alone), 115% (inactive); in [13] (at 0.00122 µM, OCI-C5x cells, without rucaparib), 125% (inactive). The viability in experiment [13] (at 0.00122 µM, OCI-P5x cells, with rucaparib 20 µM, 100% = cells with rucaparib alone) was 119% (inactive); in experiment [13] (at 0.00122 µM, OCI-P5x cells, without rucaparib), 120% (inactive); in experiment [13] (at 0.00488 µM, OCI-C5x cells, with rucaparib 10 µM, 100% = cells with rucaparib alone) it was 111% (inactive); in experiment [13] (at 0.00488 µM, OCI-C5x cells, without rucaparib), 121% (inactive); in [13] (at 0.00488 µM, OCI-P5x cells, with rucaparib 20 µM, 100% = cells with rucaparib alone), 120% (inactive); in [13] (at 0.00488 µM, OCI-P5x cells, without rucaparib), 117% (inactive). Besides, the viability in experiment [13] (at 0.0195 µM, OCI-C5x cells, with rucaparib 10 µM, 100% = cells with rucaparib alone) is 115% (inactive); in experiment [13] (at 0.0195 µM, OCI-C5x cells, without rucaparib), 127% (inactive); in experiment [13] (at 0.0195 µM, OCI-P5x cells, with rucaparib 20 µM, 100% = cells with rucaparib alone) it was 119% (inactive); in experiment [13] (at 0.0195 µM, OCI-P5x cells, without rucaparib) it was 127% (inactive); in experiment [13] (at 0.0781 µM, OCI-C5x cells, with rucaparib 10 µM, 100% = cells with rucaparib alone), 119% (inactive); in [13] (at 0.0781 µM, OCI-C5x cells, without rucaparib), 130% (inactive). Moreover, the viability was 131% (inactive) in [13] (at 0.0781 µM, OCI-P5x cells, with rucaparib 20 µM, 100% = cells with rucaparib alone); 120% (inactive) in experiment [13] (at 0.0781 µM, OCI-P5x cells, without rucaparib); 116% (inactive) in [13] (at 0.313 µM, OCI-C5x cells, with rucaparib 10 µM, 100% = cells with rucaparib alone); 137% (inactive) in [13] (at 0.313 µM, OCI-C5x cells, without rucaparib); 129% (inactive) in [13] (at 0.313 µM, OCI-P5x cells, with rucaparib 20 µM, 100% = cells with rucaparib alone); 123% (inactive) in experiment [13] (at 0.313 µM, OCI-P5x cells, without rucaparib). Further, the viability in experiment [13] (at 1.25 µM, OCI-C5x cells, with rucaparib 10 µM, 100% = cells with rucaparib alone) was 102% (inactive); in [13] (at 1.25 µM, OCI-C5x cells, without rucaparib) it was 131% (inactive); in experiment [13] (at 1.25 µM, OCI-P5x cells, with rucaparib 20 µM, 100% = cells with rucaparib alone), 142% (inactive); in experiment [13] (at 1.25 µM, OCI-P5x cells, without rucaparib), 119% (inactive); in experiment [13] (at 5 µM, OCI-C5x cells, with rucaparib 10 µM, 100% = cells with rucaparib alone), 77.3% (active); in experiment [13] (at 5 µM, OCI-C5x cells, without rucaparib), 77.6% (active). Besides, the viability is 4.5% (active) in [13] (at 5 µM, OCI-P5x cells, with rucaparib 20 µM, 100% = cells with rucaparib alone) and 81.8% (active) in experiment [13] (at 5 µM, OCI-P5x cells, without rucaparib).
Take `COc1cc(NC(=O)c2ccc(-c3ccc(Cl)cc3)o2)cc(OC)c1`: the compound was classed as inactive in [1], in [8], in [4], in experiment [5], in experiment [9] and in experiment [6]. The concentration at half-maximal activity (AC50) in [7] was 0.935 µM (active); in experiment [3], 6.62 µM (active). The figures for the fold change in experiment [10] (setting [14]) and in experiment [10] (setting [15]) were 0.861 (inactive) and 0.756, respectively. In addition, the cell count in experiment [10] (setting [16]) worked out at 9550; in experiment [10] (setting [17]) it was 11100. In addition, the results for the z-score in experiment [12] (setting [18]) and in experiment [12] (setting [19]) were -0.392 (inactive) and 0.568, respectively.
